Growth inhibition data for 90 molecules are collected here from PubChem BioAssay AID1979 (Broad Institute, 2009).

Screen size: about 300,000 compounds; about 1,700 (0.57%) were called active. About 2% were inconclusive and are not listed.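 How the source made its calls: active means growth inhibition above about 58% in most replicates (limit read from the data, passing the limit was not always enough); inconclusive means exactly half the replicates above a set limit; inactive means most replicates below a set limit.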 The sample as a whole holds a higher share of actives than the screen did.

The assay can be described thus: Candida growth reduction under fluconazole – CaCi-2 strain, Alamar Blue fluorescence, primary screen (AID 1979).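 Further: all wells also contain fluconazole at 8 µg/ml as a sub-toxic cotreatment; 0% = median of DMSO wells and 100% = median of geldanamycin control wells.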 Particulars: C. albicans CaCi-2 (fluconazole-resistant clinical isolate) + fluconazole, 48 h, active compounds read high, concentration not given here.
On to `CCOC(=O)c1c(NC(=O)CN2C(=O)NC3(CCC(C)CC3)C2=O)sc(C)c1CC` (stereo not given), for which the growth inhibition is -6.28% (inactive).
Consider `COc1cc2cc(C(=O)N/N=C/c3cccc(OC)c3OC)[nH]c2cc1OC`, for which the growth inhibition is 0.698% (inactive).
Next, `Cc1nn(-c2ccccc2)c(C)c1NC(=O)COC(=O)c1cc(Cl)ccc1O`: -3.39% (inactive).
To `COc1ccccc1-n1ccnc(SCC(=O)NC2CCCCC2)c1=O` belongs -2.58% (inactive); to `O=C(COC(=O)c1ncc(Cl)c(Cl)c1Cl)NC1CCS(=O)(=O)C1` (stereo not given), -0.837% (inactive); to `Cc1ccc(N/N=C2\COC(C)(C)CC2=O)cc1`, 101% (active).
To `CN(CC(=O)Nc1cccc(F)c1)C(=O)C1=COCCO1` belongs -19.9% (inactive); to `COc1cc(C2NC(=O)NC(c3ccccc3)=C2C(C)=O)c(Br)cc1OCC(N)=O` (stereo not given), 6.65% (inactive); to `CCOc1ccc(NC(=O)COc2ccc(C(=O)N3CCC(C(N)=O)CC3)cc2OC)cc1`, -4.97% (inactive).
For the molecule `CCOC(=O)C1=C(c2ccccc2)NC(=O)NC1c1cc(OCC)c(O)c([N+](=O)[O-])c1` (stereo not given), the growth inhibition is 38% (inactive).
As to `CC(=O)Nc1ccc(Nc2c3ccccc3nc3ccccc23)cc1`, the growth inhibition is 111% (active).
To `O=C(NCc1ccccc1)C1=C[C@@H](c2ccccc2)C[C@@H](OCCCCO)O1` belongs -5.03% (inactive); to `CC(C)CN(C(=O)c1ccc2c(c1)OCO2)C1CCS(=O)(=O)C1` (stereo not given), 3.11% (inactive); to `O=C(NC(Cc1ccccc1)C(=O)N1CCCC(C(F)(F)F)C1)c1ccccc1` (stereo not given), 1.33% (inactive).
Turning to `CC(CN1CCC(n2nccc2NC(=O)C2CCCC2)CC1)c1ccccc1` (stereo not given), the growth inhibition was -5.12% (inactive).
Next, `Cc1ccc(C(=O)NCCNC(=O)c2ccccc2)cc1`: 5.77% (inactive); `Cc1ccc(N=C2SCCCN2C(=O)c2cccc(N3C(=O)CCC3=O)c2)cc1Cl`: -7.25% (inactive).
Regarding `Cc1ccc(NS(=O)(=O)c2ccc(C)c(NC(=O)COc3ccc4ccccc4c3)c2)c(C)c1`, the growth inhibition is 31.8% (inactive).
Next, `COc1ccc(C(=O)NNC(=S)NC(=O)c2ccccc2)cc1`: 96.8% (active); `COc1ccc(NC(=O)c2cc(-c3ccc(C)cc3)on2)cc1`: 2.77% (inactive).
As for `CCn1c(=O)c([N+](=O)[O-])c(NCc2ccc3c(c2)OCO3)c2ccccc21`, the growth inhibition was 18.7% (inactive).
To `Cc1ccc(Nc2nc(CSc3nnc(-c4ccncc4)n3-c3ccccc3C)cs2)cc1` belongs 113% (active); to `COc1ccccc1C(=O)NC(=O)COC(=O)c1ccco1`, 8.59% (inactive); to `Cc1nnsc1C(=O)Nc1cccc(Cl)c1C`, -1.12% (inactive).
`O=[N+]([O-])c1ccc(O)c(/C=N/Nc2ccccc2[N+](=O)[O-])c1`: the growth inhibition is -1.45% (inactive).
Consider `Oc1ccccc1/C=N/n1c(-c2cccs2)n[nH]c1=S`, for which the growth inhibition is -0.357% (inactive).
To `COc1ccc(S(=O)(=O)NCCCc2ccccc2)cc1` belongs -3.19% (inactive).
Next, `Cc1cc(NC(=O)C(C)SCC(=O)Nc2ccccc2N2CCCCC2)no1` (stereo not given): 1.22% (inactive); `Cc1ccc(C)c(N2CCN(C(=O)Cn3ncn4cccc4c3=O)CC2)c1`: -9.35% (inactive); `Oc1ccc(N=Nc2nccs2)c(O)c1`: 85.9% (active).
Next, `O=C(Nc1ccccc1Cl)Nn1cnnc1`: 16.1% (inactive); `COc1ccc(CCNc2cc(N3CCN(C(=O)c4ccccc4OC)CC3)ccc2[N+](=O)[O-])cc1OC`: -7.13% (inactive); `COc1ccc(/C=C(/NC(=O)c2ccc(C)cc2)c2nc3ccccc3[nH]2)cc1OC`: 23.2% (inactive).
As to `O=C(NN1C(=O)C2C(C1=O)C1C=CC2C12CC2)c1ccccc1Cl` (stereo not given), the growth inhibition is 3.48% (inactive).
Regarding `O=C(Nc1cccc2c1CCCC2)c1ccc(F)cc1`, the growth inhibition is -3.5% (inactive).
To `COC(=O)c1ccc(SCc2ccccc2)nc1` belongs 13.7% (inactive).
To `Cc1ccc(-c2nnn(CC(=O)N(Cc3ccco3)C(C(=O)NC(C)(C)C)c3ccncc3)n2)o1` (stereo not given) belongs 115% (active); to `CCN(CC)CCCN=Cc1c(O)n(-c2ccc(C)cc2)c(=O)c2ccccc12`, -8.89% (inactive); to `COc1ccc(N(C(=O)CNC(=O)c2ccco2)C(C(=O)NCC2CCCO2)c2ccccc2)cc1Cl` (stereo not given), 7.7% (inactive).
As for `NC(=O)COc1ccc2c3c(c(=O)oc2c1)CCCCC3`, the growth inhibition is 122% (active).
For `CCOc1cc(N2CCOCC2)c(OCC)cc1NC(=O)COc1cccc2cccnc12`, the growth inhibition is 101% (active).
Next, `C[C@@H]1O[C@@H](OC[C@H]2O[C@@H](Oc3c(-c4ccc(O)cc4)oc4cc(O)cc(O)c4c3=O)[C@H](O)[C@@H](O)[C@@H]2O)[C@H](O)[C@H](O)[C@H]1O`: 1.9% (inactive); `O=C(N/N=C/c1ccc(O)c2ccccc12)c1cccnc1`: 11.5% (inactive); `CC(C)C(=O)Nc1cccc(NC(=S)NC(=O)C(c2ccccc2)c2ccccc2)c1`: 50.4% (inactive).
With `CCCCC(=O)NNC(=S)NC(=O)C(c1ccccc1)c1ccccc1`, the growth inhibition was 107% (active).
Next, `Cc1c(Cl)c([N+](=O)[O-])nn1CCCC(=O)Nc1cc(Cl)ccc1Cl`: 0.816% (inactive); `COc1ccc(C(=O)C2CCCN(Cc3cccn3-c3ccccn3)C2)c(C)c1` (stereo not given): 110% (active).
For `COc1ccccc1/C=N\Nc1cc(C)nc(-n2nc(C)cc2C)n1`, the growth inhibition was 2.71% (inactive).
To `O=C1CCCN1C(=O)COc1ccc([N+](=O)[O-])cc1` belongs 4.3% (inactive); to `CCOc1ccc(-n2c(O)c(/C=N/Nc3nc(C)cc(C)n3)c3ccccc3c2=O)cc1`, 113% (active).
Next, `O=C(NCCC1CCCCN1S(=O)(=O)c1ccccc1)C(=O)NCC1CCCO1` (stereo not given): -4.24% (inactive).
To `O=C(N/N=C/c1ccc2c(c1)OCO2)c1ccc(Cn2cc([N+](=O)[O-])cn2)o1` belongs -1.68% (inactive).
For `Clc1ccc(Nc2ccc3ccccc3n2)cc1`, the growth inhibition was -23.2% (inactive).
To `Cc1nc(-c2ccc(Cl)cc2)sc1C1(C)CC(c2ccc(Br)cc2)=NO1` (stereo not given) belongs 1.65% (inactive); to `COC(=O)Cc1cc(=O)n(-c2nc3ccccc3s2)[nH]1`, 93.5% (active).
As to `Cc1c(Cl)c([N+](=O)[O-])nn1Cc1ccc(C(=O)N/N=C\c2cc(Cl)ccc2O)o1`, the growth inhibition was 112% (active).
Next, `CCOC(=O)c1c(-c2ccccc2)oc2ccc(OCC(N)=O)cc12`: 1.32% (inactive).
Next, `CC(=O)Nc1ccc(C(=O)Nc2cccc(S(=O)(=O)NC3=NCCC3)c2)cc1`: 3.58% (inactive).
To `COc1ccc(C(=O)OCC(=O)Nc2ccc3[nH]c(=O)[nH]c3c2)c(OC)c1OC` belongs -6.2% (inactive); to `O=C(O)C(c1ccccc1)N1C(=O)/C(=C\c2ccc(-c3cccc(Cl)c3)o2)SC1=S` (stereo not given), 37.9% (inactive).
Consider `Oc1ccc(Br)cc1/C=N/Nc1ccccn1`, for which the growth inhibition was 106% (active).
Next, `CS(=O)(=O)c1ccc(Cl)c(NC(=O)COC(=O)c2cccc(S(=O)(=O)N3CCCC3)c2)c1`: -1.03% (inactive); `CCOC(=O)c1c(-c2ccccc2)oc2cc(Br)c(O)cc12`: 15.1% (inactive).
To `COc1cccc(C(=O)NNC(=O)c2cccc(F)c2)c1` belongs -10.7% (inactive); to `Cc1nnc(N/N=C/c2ccccn2)[nH]c1=O`, 102% (active); to `Cc1cccc(N(Cc2ccccc2)C(=O)c2cc(S(=O)(=O)N3CCOCC3)ccc2F)c1`, -1.4% (inactive).
To `COc1ccccc1C(=O)COC(=O)CSCC(=O)Nc1cc(C)on1` belongs 0.143% (inactive).
Regarding `Cc1cc(NC(=O)CCS(=O)(=O)c2ccc(F)cc2)no1`, the growth inhibition was -4.39% (inactive).
Next, `CCOC(=O)N1CCN(C(c2cccnc2)c2ccc3cccnc3c2O)CC1` (stereo not given): -9.67% (inactive); `O=C(Nc1nnc(-c2ccccc2)o1)c1cc(-c2cccs2)nc2ccccc12`: 89.3% (active); `COc1ccc2nc(N3CCN(C(=O)c4ccc([N+](=O)[O-])o4)CC3)sc2c1`: 13.6% (inactive).
To `COc1ccc(S(=O)(=O)NCc2cccnc2)cc1NC(=O)c1ccc(C)cc1` belongs -3.27% (inactive); to `CCOc1cc(C(=O)Nc2ccc(S(=O)(=O)Nc3cnc4ccccc4n3)cc2)cc(OCC)c1OCC`, 19.7% (inactive).
To `CCOC(=O)c1c(-c2ccccc2)oc2cc(Br)c(O)c(C=O)c12` belongs 99.6% (active); to `Cc1nc2ccccc2c(=O)n1Cc1ccc([N+](=O)[O-])cc1`, -0.41% (inactive).
Take `CCOc1ccc(-n2c(O)c(/C=N/c3ccnn3Cc3ccncc3)c3ccccc3c2=O)cc1`: the growth inhibition was 15.4% (inactive).
Next, `OC(CNCCc1ccc(Cl)cc1Cl)COc1ccccc1` (stereo not given): 7.1% (inactive); `CC(=O)c1sc(N)nc1C`: -4.24% (inactive).
To `Cc1cc(Cl)ccc1NNC(=O)c1snnc1C` belongs 85.6% (active).
To `COc1cccc(/C=N/Nc2ncc(C(F)(F)F)cc2Cl)c1O` belongs 3.96% (inactive); to `COc1ccc(OC)c(NC(=O)c2ccc3c(c2)C(=O)N(c2ccc(OC(C)=O)cc2)C3=O)c1`, 0.417% (inactive).
Regarding `Cc1noc(C)c1COc1ccccc1C(=O)N(C)CC(=O)Nc1cccc(F)c1`, the growth inhibition is 3.18% (inactive).
Next, `CCN1C(=O)[C@H]2[C@@H](c3ccc(-c4ccc(F)cc4)cc3)N[C@@](Cc3ccccc3)(C(=O)OC)[C@H]2C1=O`: -6.22% (inactive).
To `Cc1ccc(NS(=O)(=O)c2ccc(N/N=C/c3ccccc3OCC(=O)O)c([N+](=O)[O-])c2)c(C)c1` belongs -7.09% (inactive); to `O=C(CC(NCCN1CCOCC1)C(=O)O)Nc1cccc(Cl)c1` (stereo not given), 90.7% (active); to `CC(=O)Nc1cccc(C(=O)OCC(=O)c2ccc3c(c2)OCO3)c1`, 4.88% (inactive).
Consider `COc1ccc(/C=N/Nc2ncnc3sc4c(c23)CCCC4)cc1O`, for which the growth inhibition is 18.5% (inactive).
Next, `Cc1cccc(C2c3[nH]c4ccccc4c3CCN2C(=O)c2cc(-c3cccn3C)n[nH]2)n1` (stereo not given): 79.7% (active); `CCN(CC(=O)Nc1cccc(S(=O)(=O)N2CCCCC2)c1)Cc1ccccc1`: -0.00245% (inactive).
To `CCc1ccc(S(=O)(=O)N/N=C\c2ccc([N+](=O)[O-])o2)cc1` belongs 13.3% (inactive).
